Results filed as inconclusive are left out. Values without a mark were called inactive. The source made the active and inactive calls. Calls follow the shape of the dose curve; as a rule, active = well fitted inhibition curve with a large enough effect; inconclusive = small, poorly fitted or top-dose-only effect; inactive = flat fitted curve, though single readings scatter.
Potency is read from the fitted curve at half-maximal effect.

One experiment in a line: BET inhibitor-based combinations targeting novel dependencies in MECOM-rearranged (r) AML: AML-191 cell line (AID 2202236; also: nearly all actives have a fitted effect of over 35% in size;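 as to viability (% of control): plate controls were vehicle wells for no effect and wells without cells for full effect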). To be noted: AML-191 viability, CellTiter-Glo luminescence, 48 h; series mostly up to 46 µM; viability (% of control): at the top concentration. Summed up: (§1)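 Luminescent ATP readout (CellTiter-Glo) after 48 hr drug exposure gives viability. Curves span 11 concentrations and are normalized to DMSO and empty wells. Activity is reported as area under the curve and its Z-transform within each cell line.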
For orientation: ATP-based viability assays read luminescence as a measure of living cells.
For the compound `Fc1ccc(C(OCCN2CCN(CCCc3ccccc3)CC2)c2ccc(F)cc2)cc1`, the Potency is 18.6 µM (active).

Regarding `Cc1ncc(OC[C@@]2(c3cccc(F)c3)C[C@H]2C(=O)Nc2ccc(F)cn2)c(C)n1`, the “viability (% of control)” value was 109%. For `O=C1CC[C@@]2(O)[C@H]3Cc4ccc(O)c5c4[C@@]2(CCN3CC2CC2)[C@H]1O5`, the “viability (% of control)” value is 109%. For the compound `C[C@]12Cc3cn[nH]c3C[C@@H]1CC[C@@H]1[C@@H]2CC[C@@]2(C)[C@H]1CC[C@]2(C)O`, the “viability (% of control)” value is 91.9%.

Consider `Clc1ccccc1C(c1ccccc1)(c1ccccc1)n1cccn1`, for which the “viability (% of control)” value was 107%. `Cc1sc2c(c1C)C(c1ccc(Cl)cc1)=N[C@@H](CC(=O)OC(C)(C)C)c1nnc(C)n1-2`: the Potency is 0.662 µM (active).

Turning to `COCC1(CO)C(=O)C2CCN1CC2` (centres undefined), the Potency is 10.5 µM (active). For the compound `C[C@]12CCC(=O)C(O)=C1CC[C@@H]1[C@@H]2CC[C@]2(C)C(=O)CC[C@@H]12`, the “viability (% of control)” value was 85.3% [at 92.2 µM]. Take `CC1=C(O)C(=O)C=C2C1=CC=C1[C@@]2(C)CC[C@@]2(C)[C@@H]3C[C@](C)(C(=O)O)CC[C@]3(C)CC[C@]12C`: the Potency is 0.934 µM (active).

On to `C[C@@H]1C[C@@H]([C@H](O)CC2CC(=O)NC(=O)C2)C(=O)[C@@H](C)C1`, for which the Potency is 0.742 µM (active). On to `c1ccc2c(CN3CCNCC3)cccc2c1`, for which the “viability (% of control)” value is 104%. For the compound `C[C@@H]1CC[C@H]2[C@@H](C)C(=O)O[C@@H]3O[C@@]4(C)CC[C@@H]1[C@]32OO4`, the Potency is 5.25 µM (active). Consider `C[C@]12CC[C@@H]3[C@@H](CCC4=CC(=O)CC[C@@H]43)[C@@H]1CC[C@@H]2OC(=O)CCc1ccccc1`, for which the “viability (% of control)” value is 93.1%.

For the compound `CN[C@@H]1Cc2cccc3[nH]c(=O)n(c23)C1`, the “viability (% of control)” value is 117%. With `CN(C)CCN(C)CCc1ccc(Cl)c(Cl)c1`, the “viability (% of control)” value is 87.1%.

In the case of `COC1(CS(=O)c2ccccc2)CCN(CCc2c[nH]c3ccc(F)cc23)CC1` (centres undefined), the “viability (% of control)” value is 103%. Consider `O=S(=O)(F)Cc1ccccc1`, for which the “viability (% of control)” value is 106%. Turning to `COc1ccc(C(=O)c2c(C)n(CCN3CCOCC3)c3cc(I)ccc23)cc1`, the Potency is 6.61 µM (active). The same measure, in the same setting: as for `CC(C)(C)c1cc(C=C(C#N)C#N)cc(Br)c1O`, the figure is 18.6 µM (active). Regarding `CCN1C[C@]2(OC(=O)c3ccccc3NC(C)=O)CC[C@H](OC)[C@@]34[C@H]5CC6[C@@H](OC)C[C@](O)(C(C[C@@H]23)[C@@H]14)[C@@]5(O)[C@@H]6OC`, the “viability (% of control)” value is 108%.

A short description of the next experiment: BET inhibitor-based combinations targeting novel dependencies in MECOM-rearranged (r) AML: AML-194 cell line (AID 2202237; also: nearly all actives have a fitted effect of over 40% in size;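 as to viability (% of control): plate controls were vehicle wells for no effect and wells without cells for full effect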). To be noted: AML-194 (MECOM-r AML) viability, CellTiter-Glo, 48 h; series mostly up to 46 µM; viability (% of control): at the top concentration. The method in brief:
as §1
`CCOC(=O)c1c(C(C#N)=CN)c2ccc(Cl)c(Cl)c2n1C`: the “viability (% of control)” value was 94.4%. As for `Cc1ncc(OC[C@@]2(c3cccc(F)c3)C[C@H]2C(=O)Nc2ccc(F)cn2)c(C)n1`, the “viability (% of control)” value was 96.9%.

Take `O=c1[nH]c2ccccc2n1C1CCN(Cc2ccc(-c3[nH]c4cc5ncnc5cc4nc3-c3ccccc3)cc2)CC1`: the Potency was 20.9 µM (active). Regarding `COC[C@@H](NC(C)=O)C(=O)NCc1ccccc1`, the “viability (% of control)” value is 119%. Regarding `O=C1CC[C@@]2(O)[C@H]3Cc4ccc(O)c5c4[C@@]2(CCN3CC2CC2)[C@H]1O5`, the “viability (% of control)” value was 108%. Consider `COc1ccc(C(=O)c2c(C)n(CCN3CCOCC3)c3ccccc23)cc1`, for which the Potency was 1.48 µM (active). On to `C[C@]12Cc3cn[nH]c3C[C@@H]1CC[C@@H]1[C@@H]2CC[C@@]2(C)[C@H]1CC[C@]2(C)O`, for which the “viability (% of control)” value is 106%. For `C[C@]12CC[C@@H]3c4ccc(OC(=O)N(CCCl)CCCl)cc4CC[C@H]3[C@@H]1CC[C@@H]2OP(=O)(O)O`, the “viability (% of control)” value was 104%.

For `COCC1(CO)C(=O)C2CCN1CC2` (centres undefined), the Potency is 10.5 µM (active). `C[C@]12CCC(=O)C(O)=C1CC[C@@H]1[C@@H]2CC[C@]2(C)C(=O)CC[C@@H]12`: the “viability (% of control)” value was 107% [at 92.2 µM]. Take `CCCC[N+]1(C)[C@H]2CC(OC(=O)[C@H](CO)c3ccccc3)C[C@H]1[C@H]1O[C@H]12` (some centres undefined): the “viability (% of control)” value is 109%. For `COc1cccc2c1C(=O)c1c(O)c3c(c(O)c1C2=O)C[C@@](O)(C(=O)CO)CC3OC1CC(N2CCOC(OC)C2)C(O)C(C)O1` (some centres undefined), the Potency was 0.0042 µM (active). As for `C[C@@H]1C[C@@H]([C@H](O)CC2CC(=O)NC(=O)C2)C(=O)[C@@H](C)C1`, the Potency was 0.833 µM (active). `CN1[C@H]2CC(O)C[C@H]1[C@H]1O[C@H]12` (some centres undefined): the “viability (% of control)” value is 122%. Take `c1ccc2c(CN3CCNCC3)cccc2c1`: the “viability (% of control)” value was 104%. Turning to `C[C@@H]1CC[C@H]2[C@@H](C)C(=O)O[C@@H]3O[C@@]4(C)CC[C@@H]1[C@]32OO4`, the “viability (% of control)” value is 96.3%. Consider `C[C@]12CC[C@@H]3[C@@H](CCC4=CC(=O)CC[C@@H]43)[C@@H]1CC[C@@H]2OC(=O)CCc1ccccc1`, for which the “viability (% of control)” value is 102%. Consider `CN(C)CCN(C)CCc1ccc(Cl)c(Cl)c1`, for which the “viability (% of control)” value is 100%. Still for that read-out and setting: as for `O=S(=O)(F)Cc1ccccc1`, the figure is 104%.

The values above are taken from PubChem BioAssay (NCATS).
